In all, about 360,000 compounds went through this assay and about 7,300 (2%) were called active. No stated cut-off is given here; in the data, active means inhibition above about 50%; inactive means the rest. The list comes from a sample in which actives are over-represented; it also holds similar structures and randomly drawn compounds.

The experiment is described as follows: blockers of TWEAK-induced Fn14 reporter activity – luciferase reporter cells, uHTS, primary screen (AID 1159606). To be noted: TWEAK-stimulated Fn14 reporter cells, luciferase luminescence, 8 h; at 10 µM; stronger effect = higher value.
On to `COc1ccc(Cl)cc1NC(=O)COC(=O)C(CC(C)C)N1C(=O)C2CC=CCC2C1=O` (stereo not given), for which the inhibition is -4.03% (inactive).

In the case of `NS(=O)(=O)c1cc(C(=O)NCCOc2ccccc2)c(Cl)cc1Cl`, the inhibition was 3.06% (inactive).

For the molecule `Cc1ccn2c(-c3csc(Nc4ccc(C(=O)O)cc4)n3)c(C)nc2c1`, the inhibition is 21.8% (inactive).

As for `Cc1c(Cl)cccc1NC(=O)Nc1ccc(C(=O)N2CCCC2)cc1`, the inhibition was 5.68% (inactive).

Turning to `COc1ccc(NC(=O)CCCNC(=O)Cn2cnc3sc4c(c3c2=O)CCCC4)cc1OC`, the inhibition was 4.82% (inactive).

As for `CC(C)c1ccc(OCC(O)Cn2cnc3ccccc32)cc1` (stereo not given), the inhibition is -16.5% (inactive).

For `CC(C)CC(=O)N1CCN(Cc2ccccc2Br)CC1`, the inhibition was -11.1% (inactive).

Regarding `O=C(/C=C/[C@H]1O[C@@H](n2ccc(=O)[nH]c2=O)[C@H](O)[C@@H]1O)NCc1ccccn1`, the inhibition was 9.38% (inactive).

As for `O=S(=O)(NCCCCCCNS(=O)(=O)c1c(F)cccc1F)c1ccc2c(c1)OCCO2`, the inhibition was 16.7% (inactive).

As for `O=C(OCc1ccccc1F)c1ccc2c(c1)OCCO2`, the inhibition is -12.5% (inactive).

Turning to `CN1CCN(c2ccc3c(c2)OC[C@H](Cc2ccccc2)NS3(=O)=O)CC1`, the inhibition is -3.51% (inactive).

For `CCN(C(=O)Nc1cccc2ccccc12)c1ccccc1`, the inhibition was 11.9% (inactive).

In the case of `CCCCc1ccc(NS(=O)(=O)c2cccc(C(=O)N3CCCN(C)CC3)c2)cc1`, the inhibition is 13.3% (inactive).

As for `CC[C@@H]1Cc2cc(O)ccc2C2=C1c1ccc(O)cc1C[C@H]2CC`, the inhibition was 77% (active).

Consider `CCC1CCc2c(sc(NC(C)=O)c2C#N)C1` (stereo not given), for which the inhibition was -8.64% (inactive).

For the molecule `C[N+](C)(C)CCNC(=O)c1c[nH]c2ccccc12`, the inhibition is -3.99% (inactive).

Regarding `C[C@H](NC(=O)[C@@H]1CCCN1C(=O)[C@@H]1CCCN1C(=O)c1ccccc1)c1ccccc1`, the inhibition is -2.63% (inactive).

With `Cc1ccc(-n2c(SCC(=O)N3CCC(C(=O)O)CC3)nc3ccccc3c2=O)cc1C`, the inhibition was 58.6% (active).

As to `CCOc1cccc(/C=C/c2ccc3ccccc3n2)c1OC(C)=O`, the inhibition is 60% (active).

As to `O=C(OCc1nnc(-c2ccccc2)o1)c1cc(=O)[nH]c2ccccc12`, the inhibition is -0.55% (inactive).

With `CN(C)S(=O)(=O)c1ccc(N2CCCC2)c(C(=O)Nc2cccc(F)c2)c1`, the inhibition was 0.2% (inactive).

`COc1cccc2sc(N(CCCN(C)C)C(=O)CCS(=O)(=O)c3ccccc3)nc12`: the inhibition is 77.6% (active).

Consider `CCCC(CCC(=O)OC)(C(=O)OCC)c1csc(N)n1` (stereo not given), for which the inhibition is -16.1% (inactive).

In the case of `COc1ccc2nc(Nc3nc(-c4cc5ccccc5oc4=O)cs3)sc2c1`, the inhibition was 64.4% (active).

Turning to `O=C1c2ccccc2C(=O)N1CCC#Cc1ccc2cc(C3(O)CCCCC3)oc(=O)c2c1`, the inhibition is 71.2% (active).

In the case of `O=C(OCC(=O)N1CCN(C(=O)c2ccco2)CC1)c1cccc(O)c1`, the inhibition was -18.9% (inactive).

For the molecule `O=C(CSc1ncnc2scc(-c3ccccc3)c12)NCc1ccc2c(c1)OCO2`, the inhibition was 27.4% (inactive).

On to `CCCOc1ccc(F)cc1-c1cc(C(=O)NCc2ccc(F)cc2)[nH]n1`, for which the inhibition is 24.1% (inactive).

`Cc1ccc(Cn2cc(C(=O)NN)c(=O)c3ccc(F)cc32)cc1`: the inhibition was -2.98% (inactive).

For the molecule `CCOc1ncccc1C(=O)Nc1ccc2c(c1)OCCO2`, the inhibition is 68.7% (active).

As for `CNC(=O)C(NC(=O)c1ccccc1)=C(C)C`, the inhibition is 4.65% (inactive).

As for `CCC(C)NC(=O)CN(C1CCCCC1)S(C)(=O)=O` (stereo not given), the inhibition was 5.8% (inactive).

Regarding `COc1ccc(CCNC(=O)c2ccccc2-c2ccccc2C(=O)O)cc1OC`, the inhibition was 4.96% (inactive).

Consider `CCn1c(SCC(=O)Nc2nc(C)cs2)nnc1C(C)NC(=O)c1ccccc1` (stereo not given), for which the inhibition is -0.58% (inactive).

As for `c1ccc(C(=NNc2nc3ccccc3s2)c2ccccn2)cc1`, the inhibition was 44.1% (inactive).
